Data as given in PubChem BioAssay (Tox21).
Results filed as inconclusive are left out. Activity calls are given as the source filed them. Unless noted, the call rests on the fitted dose curve; in most records, active means well fitted curve in the direction sought with a large enough effect in the repeat runs; inconclusive means weak or mixed curves; inactive means no such curve, though single readings can be large; an effect the other way counts as inactive or inconclusive.

Key:
[1] = qHTS assay to identify small molecule antagonists of the thyroid receptor (TR) signaling pathway - cell viability counter screen (AID 743064); further: nearly all actives have a fitted effect of over 50% in size; further: potency means the concentration at half of the fitted maximal effect
Outline: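 GH3.TRE-Luc rat pituitary cells carrying a TRE-luciferase reporter were treated with compound plus 1 nM T3 (final) for 23.5 h at 37 °C. Viability was then read in the same wells by CellTiter-Fluor fluorescence after a further 30 min.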

[2] = qHTS assay to identify small molecule antagonists of the thyroid receptor (TR) signaling pathway (AID 743065); further: nearly all actives have a fitted effect of over 55% in size; further: potency means the concentration at half of the fitted maximal effect
Outline: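 Antagonism measured as loss of luciferase signal in GH3 cells stably carrying a TRE-luciferase reporter, co-treated with compound and T3 (1 nM final) for 23.5 h at 37 C. Viability was read in the same well by CellTiter-Fluor.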

[3] = system: thyroid hormone receptor (rat, GH3 cells); experiment: qHTS assay to identify small molecule agonists of the thyroid receptor (TR) signaling pathway (AID 743066; calls by dose curve)
[4] = qHTS assay to identify small molecule antagonists of the estrogen receptor alpha (ER-alpha) signaling pathway - cell viability counter screen (AID 743074; calls by dose curve;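 further: HEK293 cells carrying ER-alpha-UAS-bla reporter stimulated with 17beta-estradiol; nearly all actives have a fitted effect of over 45% in size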)
[5] = qHTS assay to identify small molecule antagonists of the estrogen receptor alpha (ER-alpha) signaling pathway using the BG1 cell line (AID 743080; calls by dose curve;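 further: BG1 cells stimulated with 17beta-estradiol alongside compound; nearly all actives have a fitted effect of over 25% in size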; further: potency means the concentration at half of the fitted maximal effect)
Outline: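 Endogenous full-length ER-alpha in BG1-Luc-4E2 cells drives a stably integrated 4×ERE luciferase gene; compounds were tested against 17beta-estradiol over 21.5 h, with luminescence and multiplexed viability fluorescence recorded.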

[6] = qHTS assay to identify small molecule antagonists of the estrogen receptor alpha (ER-alpha) signaling pathway using the BG1 cell line - cell viability counter screen (AID 743081);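 further: compound given together with 17beta-estradiol as the ER stimulus; nearly all actives have a fitted effect of over 45% in size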
Aromatase (Homo sapiens) = Aromatase (Homo sapiens) (UniProt P11511); experiment: qHTS assay to identify aromatase inhibitors (AID 743083); further: nearly all actives have a fitted effect of over 55% in size; further: potency means the concentration at half of the fitted maximal effect
Sequence of Aromatase (Homo sapiens) (P11511 whole entry, looked up): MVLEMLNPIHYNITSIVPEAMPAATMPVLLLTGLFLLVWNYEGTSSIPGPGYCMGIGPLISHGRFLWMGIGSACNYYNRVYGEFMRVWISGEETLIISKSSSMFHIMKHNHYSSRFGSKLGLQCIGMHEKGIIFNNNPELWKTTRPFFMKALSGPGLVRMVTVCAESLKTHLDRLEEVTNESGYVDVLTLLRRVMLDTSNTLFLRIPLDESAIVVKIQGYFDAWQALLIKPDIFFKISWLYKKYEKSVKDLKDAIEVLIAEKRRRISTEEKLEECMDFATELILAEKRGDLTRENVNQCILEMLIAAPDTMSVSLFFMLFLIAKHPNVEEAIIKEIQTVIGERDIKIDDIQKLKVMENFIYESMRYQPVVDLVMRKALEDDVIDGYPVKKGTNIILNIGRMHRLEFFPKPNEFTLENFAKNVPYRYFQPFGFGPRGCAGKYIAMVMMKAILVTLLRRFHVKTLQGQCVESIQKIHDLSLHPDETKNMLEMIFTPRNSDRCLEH

[7] = qHTS assay to identify aromatase inhibitors - cell viability counter screen (AID 743084);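 further: cells stimulated with testosterone during compound exposure; nearly all actives have a fitted effect of over 55% in size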
[8] = target: Aryl hydrocarbon receptor (Homo sapiens) (UniProt P35869); experiment: qHTS assay to identify small molecule that activate the aryl hydrocarbon receptor (AhR) signaling pathway (AID 743085); further: nearly all actives have a fitted effect of over 15% in size; further: potency means the concentration at half of the fitted maximal effect;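 on activation: HG2L7.5c1 human HepG2 liver cells with stably integrated DRE-driven firefly reporter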
Sequence of Aryl hydrocarbon receptor (Homo sapiens) (P35869 whole entry, looked up): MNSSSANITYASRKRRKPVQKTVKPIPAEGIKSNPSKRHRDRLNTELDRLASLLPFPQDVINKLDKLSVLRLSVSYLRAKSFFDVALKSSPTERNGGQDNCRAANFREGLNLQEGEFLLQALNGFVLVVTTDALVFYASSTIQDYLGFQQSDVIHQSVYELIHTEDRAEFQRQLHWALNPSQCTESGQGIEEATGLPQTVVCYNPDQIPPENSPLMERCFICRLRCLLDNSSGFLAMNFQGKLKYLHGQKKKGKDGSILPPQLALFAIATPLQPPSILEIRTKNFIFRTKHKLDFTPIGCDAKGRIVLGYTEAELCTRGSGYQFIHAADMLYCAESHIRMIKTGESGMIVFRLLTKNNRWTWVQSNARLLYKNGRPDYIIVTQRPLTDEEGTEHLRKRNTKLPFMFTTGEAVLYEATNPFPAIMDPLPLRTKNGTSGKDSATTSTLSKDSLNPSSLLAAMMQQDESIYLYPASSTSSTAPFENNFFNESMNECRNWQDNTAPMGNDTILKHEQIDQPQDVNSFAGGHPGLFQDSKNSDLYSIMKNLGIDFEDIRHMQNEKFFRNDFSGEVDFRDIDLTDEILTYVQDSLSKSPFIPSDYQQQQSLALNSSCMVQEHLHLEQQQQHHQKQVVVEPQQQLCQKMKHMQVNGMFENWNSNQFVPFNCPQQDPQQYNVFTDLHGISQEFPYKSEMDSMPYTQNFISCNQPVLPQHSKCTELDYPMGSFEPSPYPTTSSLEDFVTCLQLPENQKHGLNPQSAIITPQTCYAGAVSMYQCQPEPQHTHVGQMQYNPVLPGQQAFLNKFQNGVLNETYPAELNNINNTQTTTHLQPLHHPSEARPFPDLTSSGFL
Outline: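 HepG2 cells (HG2L7.5c1) stably carrying a firefly luciferase reporter driven by 20 dioxin responsive elements were exposed to compound for 24 h at 37C after a 5 h settling period; luminescence rise (ONE-Glo) indicated activation.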

[9] = qHTS assay to identify small molecule that activate the aryl hydrocarbon receptor (AhR) signaling pathway - cell viability counter screen (AID 743086);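 further: HepG2 liver cells carrying the AhR DRE luciferase reporter; nearly all actives have a fitted effect of over 45% in size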
Outline: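 Cytotoxicity counter screen: CellTiter-Fluor signal (30 min, 37 C) in 4000 HepG2 cells/well carrying the DRE-luciferase reporter, following 24 h compound exposure at 37 C.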

[10] = target: Peroxisome proliferator-activated receptor gamma (Homo sapiens) (UniProt P37231); experiment: qHTS assay to identify small molecule agonists of the peroxisome proliferator-activated receptor gamma (PPARg) signaling pathway (AID 743094; active means well fitted activation curve with a large enough effect in the signal ratio in the repeat runs, not every such curve was filed as active; the % refers to the signal ratio)
Sequence of Peroxisome proliferator-activated receptor gamma (Homo sapiens) (P37231 whole entry, looked up): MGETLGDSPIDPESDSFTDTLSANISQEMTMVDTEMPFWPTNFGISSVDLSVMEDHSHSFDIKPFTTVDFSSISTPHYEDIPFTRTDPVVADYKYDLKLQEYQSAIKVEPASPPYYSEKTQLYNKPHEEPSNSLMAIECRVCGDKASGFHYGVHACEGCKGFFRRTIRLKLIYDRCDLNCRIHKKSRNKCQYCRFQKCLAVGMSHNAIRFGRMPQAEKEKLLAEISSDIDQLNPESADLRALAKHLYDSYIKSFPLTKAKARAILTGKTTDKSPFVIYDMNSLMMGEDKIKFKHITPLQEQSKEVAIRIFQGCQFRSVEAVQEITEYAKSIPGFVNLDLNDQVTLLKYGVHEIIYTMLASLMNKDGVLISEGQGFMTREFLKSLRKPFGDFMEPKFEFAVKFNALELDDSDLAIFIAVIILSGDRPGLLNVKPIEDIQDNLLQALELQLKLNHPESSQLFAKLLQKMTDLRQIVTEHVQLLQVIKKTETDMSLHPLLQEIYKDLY
Outline: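 Quantitative HTS agonist mode: stable HEK293H line with UAS-beta-lactamase reporter under PPARg control, 17 h compound exposure at 37C, fluorescence after 1 h FRET substrate loading at room temperature.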

[11] = target: Peroxisome proliferator-activated receptor gamma (Homo sapiens) (UniProt P37231); experiment: qHTS assay to identify small molecule antagonists of the peroxisome proliferator-activated receptor gamma (PPARg) signaling pathway (AID 743191; calls by dose curve; further: nearly all actives have a fitted effect of over 30% in size)
Outline: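 Beta-lactamase reporter under UAS control in HEK293H PPARg-bla cells; compound treatment 17 h at 37C. Read-out: fluorescence intensity after 1 h room-temperature incubation with LiveBLAzer B/G FRET substrate.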

[12] = qHTS assay to identify small molecule antagonists of the peroxisome proliferator-activated receptor gamma (PPARg) signaling pathway - cell viability counter screen (AID 743194); conditions: Potency: co-treated with 50 nM rosiglitazone; further: nearly all actives have a fitted effect of over 55% in size
Outline: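 Viability was measured as CellTiter-Glo luminescence in GeneBLAzer PPARg UAS-bla HEK293H cells. These cells had been exposed 17 h at 37 C to compounds together with rosiglitazone at 50 nM final, with the beta-lactamase readout taken in the same wells.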

[13] = qHTS assay for small molecule agonists of the antioxidant response element (ARE) signaling pathway - cell viability counter screen (AID 743203; calls by dose curve; further: nearly all actives have a fitted effect of over 55% in size)
Outline: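 Seeded at 2,000 cells/well, ARE-bla HepG2 cells were incubated 5 hrs before compound addition. After 16 hrs of treatment at 37C with 5% CO2, CellTiter-Glo reagent was added and luminescence read 30 min later.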

[14] = qHTS assay for small molecule activators of the heat shock response signaling pathway (AID 743210; active means well fitted activation curve with a large enough effect in the signal ratio in the repeat runs, with a control signal flat, not every such curve was filed as active; the % refers to the signal ratio;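 further: HeLa cells with beta-lactamase reporter driven by heat shock elements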)
Outline: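 In HSE-bla HeLa cells, 5 h compound incubation (37 C) precedes addition of LiveBLAzer B/G substrate; after 2.5 h at room temperature, fluorescence intensity indicates reporter induction.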

[15] = qHTS assay for small molecule agonists of the antioxidant response element (ARE) signaling pathway (AID 743202; active means well fitted activation curve with a large enough effect in the signal ratio in the repeat runs, not every such curve was filed as active; the % refers to the signal ratio; further: potency means the concentration at half of the fitted maximal effect)
Outline: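 An ARE-responsive beta-lactamase gene stably integrated in HepG2 cells serves as reporter. After 5 h plating and 16 h compound incubation at 37 C, fluorescence of the B/G FRET substrate was measured.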

[16] = qHTS assay for small molecule activators of the heat shock response signaling pathway - cell viability counter screen (AID 743209); further: nearly all actives have a fitted effect of over 50% in size
Outline: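 First, HSE-bla HeLa cells were seeded at 1500 cells/well and kept overnight at 37 C. Next, compounds were pinned in and incubated 5 h. After the FRET substrate step, CellTiter-Glo was added and luminescence read 30 min later.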

[17] = target: Estrogen receptor (Homo sapiens) (UniProt P03372); experiment: qHTS assay to identify small molecule agonists of the estrogen receptor alpha (ER-alpha) signaling pathway (AID 743075; calls by dose curve; further: potency means the concentration at half of the fitted maximal effect)
Sequence of Estrogen receptor (Homo sapiens) (P03372 whole entry, looked up): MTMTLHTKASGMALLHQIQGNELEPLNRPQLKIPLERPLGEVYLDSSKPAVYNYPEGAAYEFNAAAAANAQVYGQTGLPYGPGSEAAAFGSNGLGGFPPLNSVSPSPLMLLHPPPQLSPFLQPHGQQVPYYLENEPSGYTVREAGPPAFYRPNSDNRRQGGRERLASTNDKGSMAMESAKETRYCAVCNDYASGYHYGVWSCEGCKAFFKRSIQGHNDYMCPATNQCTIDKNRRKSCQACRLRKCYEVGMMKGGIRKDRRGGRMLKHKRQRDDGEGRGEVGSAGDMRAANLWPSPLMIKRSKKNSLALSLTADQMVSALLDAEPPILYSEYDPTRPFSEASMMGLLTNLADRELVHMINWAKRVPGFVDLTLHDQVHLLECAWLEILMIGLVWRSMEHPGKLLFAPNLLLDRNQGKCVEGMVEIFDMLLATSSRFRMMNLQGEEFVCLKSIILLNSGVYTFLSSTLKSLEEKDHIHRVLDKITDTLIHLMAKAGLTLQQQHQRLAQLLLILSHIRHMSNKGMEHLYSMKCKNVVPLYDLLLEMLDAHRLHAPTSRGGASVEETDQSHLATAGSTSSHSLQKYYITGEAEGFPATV

[18] = target: Estrogen receptor (Homo sapiens) (UniProt P03372); experiment: qHTS assay to identify small molecule agonists of the estrogen receptor alpha (ER-alpha) signaling pathway using the BG1 cell line (AID 743079); conditions: BG1Luc4E2 cells, ERE-luciferase agonist, 22 h; at 70.3 µM (top of the series); further: nearly all actives have a fitted effect of over 20% in size
[19] = target: Estrogen receptor (Homo sapiens) (UniProt P03372); experiment: qHTS assay to identify small molecule antagonists of the estrogen receptor alpha (ER-alpha) signaling pathway (AID 743069; active means well fitted curve in the direction sought with a large enough effect in the signal ratio in the repeat runs, not every such curve was filed as active; the % refers to the signal ratio)
Outline: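 Compound effects are measured against 17beta-estradiol stimulation in HEK293 cells with a UAS-controlled beta-lactamase reporter for ER-alpha. Exposure lasts 18 hr at 37C; LiveBLAzer B/G FRET substrate follows for 2 hr at room temperature.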
On the % scale 0 is the no-effect control and ±100 the full control effect.

ClCC(Cl)Cl
inactive: Potency [1] | Potency [2] | Potency [3] | outcome [4] | Potency [5] | Potency [6] | Potency (Aromatase (Homo sapiens)) | Potency [7] | Potency [8] | outcome [9] | outcome [10] | Potency [11] | Potency [12] | Potency [13] | outcome [14]

CC(COc1ccc(Oc2ccccc2)cc1)Oc1ccccn1 (stereo not drawn)
inactive: Potency [1] | Potency [2] | Potency [3] | outcome [4] | Potency [6] | Potency (Aromatase (Homo sapiens)) | Potency [7] | Potency [8] | outcome [9] | outcome [10] | Potency [11] | Potency [12] | Potency [13] | Potency [16]
active: Potency [15] 48.5 µM

O=[N+]([O-])c1cccc2c([N+](=O)[O-])cccc12
active: Potency [15] 3.88 µM
inactive: Potency [1] | Potency [2] | Potency [3] | outcome [4] | Potency [6] | Potency (Aromatase (Homo sapiens)) | Potency [7] | outcome [9] | outcome [10] | Potency [11] | Potency [12] | Potency [13] | outcome [14]

O=C(Nc1ccccc1)c1ccccc1I
inactive: Potency [1] | Potency [2] | Potency [3] | outcome [4] | Potency [17] | activation [18] 0.753% | Potency [5] | Potency [6] | Potency [7] | outcome [9] | Potency [13] | Potency [16] | outcome [14]
active: Potency [8] 48.6 µM | Potency [15] 21.7 µM

COCC(=O)N(c1c(C)cccc1C)N1CCOC1=O
inactive: Potency [1] | Potency [2] | Potency [3] | outcome [4] | Potency [6] | Potency (Aromatase (Homo sapiens)) | Potency [7] | outcome [9] | Potency [15] | Potency [13] | Potency [16] | outcome [14]

O=C(CCN1CC1)OCC(CO)(COC(=O)CCN1CC1)COC(=O)CCN1CC1
inactive: Potency [1] | Potency [2] | Potency [3] | outcome [4] | Potency [6] | Potency (Aromatase (Homo sapiens)) | Potency [8] | outcome [9] | outcome [10] | Potency [11] | Potency [12] | Potency [15] | Potency [13] | Potency [16]

COP(=S)(OC)Oc1ccc(S(N)(=O)=O)cc1
inactive: Potency [1] | Potency [3] | Potency [19] | Potency [17] | activation [18] 10.7% | Potency [5] | Potency [6] | Potency (Aromatase (Homo sapiens)) | Potency [7] | Potency [11] | Potency [12] | Potency [15] | Potency [13] | Potency [16]

N#CC(CCc1ccc(Cl)cc1)(Cn1cncn1)c1ccccc1 (stereo not drawn)
active: Potency [1] 30.6 µM | Potency [2] 34.4 µM | Potency [5] 61.1 µM | Potency (Aromatase (Homo sapiens)) 30.6 µM
inactive: Potency [3] | Potency [17] | Potency [6] | Potency [7] | Potency [8] | Potency [12] | Potency [15] | Potency [13] | Potency [16]

CC(CCc1ccccc1)NC(C)C(O)c1ccc(O)cc1 (stereo not drawn)
inactive: Potency [3] | Potency [19] | outcome [4] | Potency [17] | activation [18] -7.77% | Potency [5] | Potency [6] | Potency (Aromatase (Homo sapiens)) | Potency [7] | Potency [8] | outcome [9] | outcome [10] | Potency [13] | Potency [16]
active: Potency [1] 16.8 µM

C[N+](=O)[O-]
inactive: Potency [1] | Potency [3] | Potency [19] | outcome [4] | Potency [17] | activation [18] 0.916% | Potency [5] | Potency [6] | Potency (Aromatase (Homo sapiens)) | Potency [7] | outcome [9] | Potency [11] | Potency [12] | Potency [13] | Potency [16]

CNC(=O)N(C)c1nc2ccccc2s1
inactive: Potency [1] | Potency [2] | Potency [3] | Potency [6] | Potency (Aromatase (Homo sapiens)) | Potency [7] | outcome [9] | outcome [10] | Potency [11] | Potency [13] | Potency [16] | outcome [14]
active: Potency [8] 27.3 µM

OC(c1ccc(F)cc1)(c1cncnc1)c1ccccc1Cl (stereo not drawn)
inactive: Potency [1] | Potency [3] | Potency [19] | outcome [4] | Potency [5] | Potency [6] | Potency [7] | outcome [9] | Potency [12] | Potency [13] | Potency [16] | outcome [14]
active: Potency [17] 49 µM [activator]

Cc1cc(C)c(C(=O)P(=O)(C(=O)c2c(C)cc(C)cc2C)c2ccccc2)c(C)c1
inactive: Potency [1] | Potency [2] | Potency [3] | activation [18] 37.1% | Potency [5] | Potency [6] | Potency (Aromatase (Homo sapiens)) | Potency [7] | Potency [8] | outcome [9] | outcome [10] | Potency [11] | Potency [12] | Potency [13] | Potency [16]

CNC(=O)Oc1ccc(N(C)C)c(C)c1
inactive: Potency [1] | Potency [3] | Potency [19] | outcome [4] | Potency [17] | Potency [5] | Potency [6] | Potency (Aromatase (Homo sapiens)) | Potency [7] | Potency [8] | outcome [9] | Potency [12] | Potency [13] | Potency [16] | outcome [14]
